Data from PubChem BioAssay (NCI).
This is part of a sample that, as a whole, favours compounds with a hit. Of some 79,000 tested, about 15% had one in any assay. Rule as the data show it: active = growth inhibition above about 70%; inactive = the rest.

Key:
[1] = NCI Yeast Anticancer Drug Screen. Data for the rad50 strain (AID 155);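 also: 0% = growth of vehicle-only cultures of the same strain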; details: S. cerevisiae rad50 strain growth inhibition; at 50.0 µM; hits give high values
Outline: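 Inhibition values express reduced yeast growth in compound-treated cultures relative to vehicle-treated controls.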

[2] = NCI Yeast Anticancer Drug Screen. Data for the mec2-1 strain (AID 157); details: S. cerevisiae mec2-1 strain, at 50.0 µM, hits give high values
Outline: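 Test agents were screened against the mec2-1 yeast strain, with defined DNA repair or cell cycle alteration. Growth was scored as inhibition against vehicle-only controls.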

[3] = NCI Yeast Anticancer Drug Screen. Data for the mlh1 rad18 strain (AID 175); details: S. cerevisiae mlh1 rad18 strain growth inhibition; at 50.0 µM; hits give high values
Outline: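 In this whole-cell yeast screen, a strain with altered DNA damage repair is challenged with compound, and its growth is measured against matched vehicle-treated controls.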

Measured: growth inhibition

OCNC(=S)c1c(Cl)cccc1Cl
inactive: [1] -4.25% | [2] -18.1% | [3] -6.6%

CN(C)c1ccc(P(c2ccc(N(C)C)cc2)c2ccc(N(C)C)cc2)cc1
inactive: [1] -17.2% | [2] -15.3% | [3] -25.2%

Fc1ccc(P(c2ccc(F)cc2)c2ccc(F)cc2)cc1
inactive: [1] 41.4% | [2] 9.6% | [3] 19.1%

COC(=O)C(C)CN1CC(C)OC(C)C1 (centres undefined)
inactive: [1] -25.2% | [2] -26.2% | [3] -13.2%

CC/C(=C\c1cccc([N+](=O)[O-])c1)C(=O)O
inactive: [1] -9.65% | [2] -25.6% | [3] -5.55%

CC(=O)CC1CCCC(CC(C)=O)N1C (centres undefined)
inactive: [1] -9.3% | [2] -19.2% | [3] 0.2%

O=C(Cc1nc2ccccc2[nH]c1=O)N/N=C/c1ccc2c(c1)CCC2
inactive: [1] -30.2% | [2] -28.6% | [3] -37.4%

Nc1ccc(Nc2nc3ccccc3s2)c(O)c1
inactive: [1] 22.6% | [2] 2.15% | [3] 24.6%

COc1ccc(/C=C(\C#N)c2ccc(Cl)cc2)cc1OC
inactive: [1] -2.05% | [2] -8% | [3] -1.15%

S=C(S)N1CCC(CCCC2CCN(C(=S)S)CC2)CC1
inactive: [1] -9.1% | [2] -22.1% | [3] -13.2%

Cc1ccc(N2CCOC2=O)cc1N1CCOC1=O
inactive: [1] -8.3% | [2] -32.6% | [3] -10.7%

Cc1cccc(C)c1NC(=S)N(C)C
inactive: [1] -8.8% | [2] -7.3% | [3] 4.65%

CCOC(=O)c1nc2cc(C)c(C)cc2[nH]c1=O
inactive: [1] 5.45% | [2] -5.4% | [3] -1.85%

C=CCOc1cccc(OCC=C)c1C
inactive: [1] -14.9% | [2] -20% | [3] -3.9%

Oc1ccccc1C=NCC1CCC(CN=Cc2ccccc2O)CC1 (centres undefined)
inactive: [1] 8.85% | [2] 13.1% | [3] 21%

O=[N+]([O-])c1ccc2nc3c(nc2c1)-c1cccc2cccc-3c12
inactive: [1] 2.15% | [2] -15.9% | [3] 12.3%

COc1ccc(-c2cc(=O)c3c(ccc4ccccc43)o2)cc1
inactive: [1] 21.6% | [2] 3.4% | [3] 7%

O=C1c2ccccc2C(=O)c2c1cccc2N1C(=O)C=CC1=O
inactive: [1] 51.2% | [2] 37.9% | [3] 63.7%

COc1ccc(C(C#N)N2CCCC2)cc1 (centres undefined)
inactive: [1] -21.9% | [2] -37.9% | [3] -9.75%

Nc1cc(S(=O)(=O)c2ccc(O)c(N)c2)ccc1O
inactive: [1] 5.1% | [2] -0.85% | [3] 9.05%

CC1CC(C)(C)N=C(Cc2ccccc2)O1 (centres undefined)
inactive: [1] -26.6% | [2] -11.6% | [3] 2.05%

CCOC(=O)C(C#N)C(C(C)=O)C(=O)OCC (centres undefined)
inactive: [1] 9.15% | [2] -1.45% | [3] 31.4%

CCN(CC)CCCOC(=O)N(Cc1ccc(Cl)cc1)C1CC1
inactive: [1] 51.2% | [2] 12.8% | [3] 46.6%

CCO/C=C1\SC(=S)N(c2ccc(C(=O)O)cc2)C1=O
inactive: [1] -6.05% | [2] -16.3% | [3] 13.2%

COc1cc(-c2cc(=O)c3c(O)cc(C)cc3o2)cc(OC)c1OC
inactive: [1] -0.85% | [2] -9.8% | [3] -17.8%

N#C/C(=C1C=C/C(=N/O)C(Br)=C/1)c1ccccc1
inactive: [1] 50.1% | [2] 13.2% | [3] 22%

Cc1cc(C)cc(NC(=O)c2ccccc2N)c1
inactive: [1] -5.15% | [2] -27.9% | [3] -4.6%

O=S(=O)(O)c1cccc2cccc(Cl)c12
inactive: [1] 9.7% | [2] -7.4% | [3] 10.9%

CCC(C)NCCNCCNC(C)CC (centres undefined)
inactive: [1] -9% | [2] -11.1% | [3] 0.8%

CC(=O)NCc1cc(CNC(C)=O)c(C)cc1C
inactive: [1] -17.5% | [2] -13.7% | [3] -23.6%

CC1=NN(c2ccccc2)C(=O)C1CCC#N (centres undefined)
inactive: [1] 10.6% | [2] -12.9% | [3] 31.4%

CCCCCCCCCCCCCCCCOc1ccc(C(=O)NN)cc1N
inactive: [1] -18.6% | [2] -29.9% | [3] -14.6%

S=C(NNc1ccccc1)NC1CCCCC1
inactive: [1] 7.35% | [2] -37.2% | [3] -8.6%

CC1(C)OC(=O)C(=Cc2c(Cl)cccc2Cl)C(=O)O1
inactive: [1] 0.05% | [2] 7.85% | [3] -7.3%

CCOC(=O)NC(C)(C)CN(C(=O)OCC)C(C)(C)CO
inactive: [1] 3.5% | [2] -26.2% | [3] 8.05%

O=[N+]([O-])c1ccc(-n2[nH]nnc2=S)cc1
inactive: [1] -6.7% | [2] -25% | [3] 16.1%

CCn1c(C)[n+](CC)c2ccc(C(F)(F)F)cc21
inactive: [1] -6.4% | [2] -10.7% | [3] 14.9%

CCOC(=O)CC(=O)c1ccc(C)cc1
inactive: [1] -13.6% | [2] -3.45% | [3] 9.75%

Cc1ccc(-c2noc(CC(=O)c3ccc([N+](=O)[O-])cc3)n2)cc1
inactive: [1] 14.4% | [2] 5.85% | [3] 38.8%

CCCCN1CCNCC1
inactive: [1] 10.1% | [2] -1.95% | [3] -2.55%

CCCCCCC(=O)C(CCCC)(C(=O)OCC)C(=O)OCC
inactive: [1] 0.4% | [2] -9.4% | [3] 7.35%

CCOC(=O)C1CCC(C(=O)OCC)N1c1ccc(C=O)cc1 (centres undefined)
inactive: [1] 16.1% | [2] -18.1% | [3] -3.45%

O=C(/C(=N/N=C\c1ccc([N+](=O)[O-])cc1)c1ccccc1)c1ccccc1
inactive: [1] -10.6% | [2] -18.4% | [3] -1.25%

CCOc1ccc(NC(=O)C2CCC(C)(C(=O)O)C2(C)C)cc1 (centres undefined)
inactive: [1] -3.45% | [2] 0.35% | [3] -0.8%

NC(=O)NC(CCCN=C(N)N)C(=O)O (centres undefined)
inactive: [1] -21.4% | [2] -36.3% | [3] -36.1%

COc1ccc(/C=N/N2C(=O)c3ccccc3C2=O)cc1OC
inactive: [1] 21% | [2] 1.2% | [3] 6.3%

O=C1Nc2ccccc2CCc2ccccc21
inactive: [1] -18.1% | [2] -34.3% | [3] -7.2%

COc1cc(/C=N/n2cnnc2)cc(OC)c1OC
inactive: [1] -8.35% | [2] 5.45% | [3] -13.7%

C[Si](C)(CCl)N[Si](C)(C)CCl
inactive: [1] -23.6% | [2] -33.9% | [3] -6.1%

C(=N\N=C\c1c[nH]c2ccccc12)/c1c[nH]c2ccccc12
inactive: [1] -21.6% | [2] -21.9% | [3] 0.25%

c1ccc2c(c1)OCCOCCOc1ccccc1OCCOCCO2
inactive: [1] 3.15% | [2] 10.8% | [3] 15.1%

CN1C(=S)c2ccccc2S1(=O)=O
inactive: [1] -6.6% | [2] -14.4% | [3] 24.2%

Clc1cccc(Cl)c1Br
inactive: [1] 7.45% | [2] -26.2% | [3] 16.9%

O=C1c2ccccc2C(=O)N1/N=C/c1ccc2c(c1)OCO2
inactive: [1] 22.5% | [2] 10.2% | [3] 18.4%

CSc1sc2cc([N+](=O)[O-])ccc2[n+]1C
inactive: [1] -0.4% | [2] -7.6% | [3] 55.4%

O=C(O)C1(c2ccc(Cl)cc2)CCCC1
inactive: [1] 12.1% | [2] 8.75% | [3] 60.6%

O=C1NC(C2CC3C=CC2C3)Nc2ccccc21 (centres undefined)
inactive: [1] 6.75% | [2] 0.8% | [3] 2.7%

CCn1c(C)nc2cc(S(=O)(=O)CS(C)(=O)=O)ccc21
inactive: [1] 17% | [2] -12.8% | [3] 19.8%

O=C(NNCN1C(=O)c2ccccc2C1=O)c1ccccc1
inactive: [1] -13.8% | [2] -15.7% | [3] -4.7%

CCN(CC)CCN(C)CC(=O)Nc1ccccc1C
inactive: [1] 1.9% | [2] 6.3% | [3] 38.4%

O=[N+]([O-])c1ccc2nc3c4ccccc4c4ccccc4c3nc2c1
inactive: [1] 53.1% | [2] -1.1% | [3] 3.65%

Cc1nc2c(Cl)cc(Cl)c(Cl)c2s1
inactive: [1] 9.65% | [2] 5.15% | [3] 51.1%

N#C/C(=C/c1ccc(O)c(O)c1)C(N)=O
inactive: [1] 23.6% | [2] -4.15% | [3] 17.1%

CCOc1ccc(Br)cc1/C=C1\N=C(c2ccccc2)OC1=O
inactive: [1] -2.25% | [2] -12.2% | [3] 1.7%

CCOC(=O)/C=C(\C)Nc1ccc(F)cc1
inactive: [1] -0.5% | [2] -17.6% | [3] 14.2%

Cc1ccc(/C=N/N2C(=O)c3ccccc3C2=O)cc1
inactive: [1] -28.9% | [2] -43.1% | [3] -37.9%

O=C1NC(=O)C(c2ccccc2)(C2CCC2)N1 (centres undefined)
inactive: [1] -6.95% | [2] -33.1% | [3] -13.3%

Cc1c(Cl)cccc1NCN1C(=O)c2ccccc2C1=O
inactive: [1] 9.65% | [2] -6.6% | [3] 31.5%
